Results filed as inconclusive are left out. Where a call stands in place of a potency, no number is given. Values without a mark were called inactive. The source made the active and inactive calls. Calls follow the shape of the dose curve; as a rule, active = well fitted curve in the direction sought with a large enough effect; inconclusive = small, poorly fitted or top-dose-only effect, or another doubt; inactive = no such curve, though single readings can be large; an effect the other way counts as inactive or inconclusive.
Tests used:
[1] = Primary qHTS for inhibitors of nuclear receptor binding SET domain protein 2 (NSD2) in an isogenic RCH-ACV NSD2 p.E1099K mutant (9B) (AID 1645876); also: nearly all actives have a fitted effect of over 70% in size; also: potency is read from the fitted curve at half-maximal effect
[2] = Primary qHTS for inhibitors of nuclear receptor binding SET domain protein 2 (NSD2) in an RCH-ACV wild type WT cells (2C) (AID 1645877); also: nearly all actives have a fitted effect of over 70% in size; also: potency is read from the fitted curve at half-maximal effect
[3] = target: Rap guanine nucleotide exchange factor 3 (Homo sapiens) (UniProt O95398); test: Confirmatory qHTS for antagonist of cAMP-regulated guanine nucleotide exchange factor 3 (EPAC1) (AID 1645880); also: nearly all actives have a fitted effect of over 55% in size
Outline: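 Released BODIPY-GDP fluoresces less than Rap1-bound BODIPY-GDP; the signal is followed at 480/540 nm at 5-min intervals over 30 min, after 5 min at room temperature. Reactions contain 100 nM EPAC1, 250 nM RAP1B-BODIPY-GDP and 50 uM GDP; results are normalized to ATA and DMSO.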

Rap guanine nucleotide exchange factor 3 (Homo sapiens), sequence (O95398 whole entry, looked up): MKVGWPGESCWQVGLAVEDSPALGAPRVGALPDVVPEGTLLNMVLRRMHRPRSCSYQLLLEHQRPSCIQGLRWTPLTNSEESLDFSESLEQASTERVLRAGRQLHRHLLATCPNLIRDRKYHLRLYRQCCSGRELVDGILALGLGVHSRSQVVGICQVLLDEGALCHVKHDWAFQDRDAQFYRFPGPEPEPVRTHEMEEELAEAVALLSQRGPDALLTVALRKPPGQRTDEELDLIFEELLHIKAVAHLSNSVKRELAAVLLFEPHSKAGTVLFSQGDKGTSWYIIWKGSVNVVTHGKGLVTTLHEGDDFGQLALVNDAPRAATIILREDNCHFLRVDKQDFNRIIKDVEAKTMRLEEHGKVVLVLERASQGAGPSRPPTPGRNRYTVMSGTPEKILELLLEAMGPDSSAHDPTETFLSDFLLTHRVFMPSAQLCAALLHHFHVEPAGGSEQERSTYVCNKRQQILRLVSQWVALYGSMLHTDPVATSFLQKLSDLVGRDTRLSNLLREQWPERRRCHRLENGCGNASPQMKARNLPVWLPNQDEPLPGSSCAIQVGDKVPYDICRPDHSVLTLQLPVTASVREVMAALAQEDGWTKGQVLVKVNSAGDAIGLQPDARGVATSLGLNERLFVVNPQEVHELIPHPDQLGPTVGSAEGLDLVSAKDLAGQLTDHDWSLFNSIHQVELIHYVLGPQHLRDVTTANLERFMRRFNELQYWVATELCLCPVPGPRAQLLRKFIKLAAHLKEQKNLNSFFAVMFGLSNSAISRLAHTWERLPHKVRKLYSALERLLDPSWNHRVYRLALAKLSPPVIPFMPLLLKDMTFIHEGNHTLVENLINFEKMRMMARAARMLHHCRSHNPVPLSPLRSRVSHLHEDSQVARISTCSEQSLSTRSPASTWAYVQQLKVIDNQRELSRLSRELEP

**Q.** What does the source list for CO[C@H]1[C@H](O)[C@H](O[C@H]2CC[C@]3(C)C4CC[C@]5(C)[C@H](C6=CC(=O)OC6)CC[C@]5(O)C4CC[C@@H]3C2)O[C@@H](C)[C@@H]1O (some centres not stated)?
**A.** Potency [1]: 22.4 nM (active); Potency [2]: 28.2 nM (active)

**Q.** For CC1=C2C(=O)C3[C@@H](CC=C4C[C@@H](O)CC[C@@]43C)[C@@H]2CC[C@]12O[C@@H]1C[C@H](C)CN[C@H]1[C@H]2C (some centres not stated), which Potency [1] is on record?
**A.** inactive

**Q.** And the Potency [2]?
**A.** inactive

**Q.** For CCN1C[C@]2(COC(=O)c3ccccc3N3C(=O)C[C@H](C)C3=O)CC[C@H](OC)[C@@]34[C@@H]5C[C@H]6[C@H](OC)[C@@H]5[C@](O)(C[C@@H]6OC)[C@](O)([C@@H](OC)[C@H]23)[C@@H]14, which Potency [1] is on record?
**A.** inactive

**Q.** What about the Potency [2] of the same compound?
**A.** inactive

**Q.** Which Potency [1] does the source give for COC(=O)C1(C)CCC(O)C2(C)c3c(O)cc(C(C)C)cc3C(O)C(OC(C)=O)C12 (configuration not stated) here?
**A.** inactive

**Q.** And the Potency [2]?
**A.** inactive

**Q.** Which results are given for CCN1C[C@]2(COC)[C@H](O)C[C@H](OC)[C@]34[C@@H]5C[C@]6(O)[C@H](OC(=O)c7ccccc7)[C@@H]5[C@@](O)([C@H]([C@H](OC)[C@H]23)[C@@H]14)[C@@H](O)[C@@H]6OC?
**A.** Potency [1]: inactive; Potency [2]: inactive

**Q.** Which Potency [1] does the source give for CCN1C[C@]2(OC(=O)c3ccccc3NC(C)=O)CC[C@H](OC)[C@@]34[C@@H]2C[C@@H]([C@@H]13)[C@@]1(O)C[C@H](OC)[C@H]2C[C@@H]4[C@]1(O)[C@H]2OC here?
**A.** inactive

**Q.** And the Potency [2]?
**A.** inactive

**Q.** With O=C1CN=C(c2ccccc2)c2cc(Cl)ccc2N1CC1CC1 as the compound, how does the outcome [3] read?
**A.** inactive

**Q.** For C[C@]12CC[C@H]3[C@@H]([C@H](O)CC4=CC(=O)CC[C@@]43C)[C@@H]1CC[C@@H]2O, which Potency [1] is on record?
**A.** inactive

**Q.** What about the Potency [2] of the same compound?
**A.** inactive

**Q.** Which results are given for Oc1ccc2c3c1O[C@H]1[C@H](N(CCCl)CCCl)CC[C@@]4(O)[C@@H](C2)N(CC2CC2)CC[C@]314?
**A.** activity change, negative = viability loss [1]: -5.8% [at 9.23 µM]; activity change, negative = cell killing [2]: -7.37% [at 9.23 µM]
